These results are taken from PubChem BioAssay AID1611 (NINDS Approved Drug Screening Program, 2009).

The structures appear in SMILES notation.

The assay in a line: HSE-luciferase reporter activators – cell-based (AID 1611). Particulars: human cells, HSE-luciferase heat shock reporter; stronger effect = higher value.
Consider `CC(C)Oc1ccc2c(=O)cc(-c3ccccc3)oc2c1`, for which the fold change worked out at 1.28.

With `Fc1ccc(C(c2ccc(F)cc2)N2CCN(C/C=C/c3ccccc3)CC2)cc1`, the fold change came to 1.3.

Regarding `CC[C@H]1OC(=O)[C@H](C)[C@@H](O[C@H]2C[C@@](C)(OC)[C@@H](O)[C@H](C)O2)[C@H](C)[C@@H](O[C@@H]2O[C@H](C)C[C@H](N(C)C)[C@H]2O)[C@](C)(O)C[C@@H](C)C(=O)[C@H](C)[C@@H](O)[C@]1(C)O`, the fold change was 0.93.

As to `C[C@](N)(Cc1ccc(O)c(O)c1)C(=O)O`, the fold change turned out to be 0.74.

Take `C[N+](C)(C)CCO`: the fold change worked out at 0.93.

Regarding `O=C(OCc1ccccc1)c1ccccc1`, the fold change worked out at 0.75.

On to `CC(=O)Nc1nnc(S(N)(=O)=O)s1`, for which the fold change worked out at 0.33.

Consider `CN[C@@H]1[C@H](OC2[C@H](O[C@H]3[C@H](O)[C@@H](O)[C@H](N=C(N)N)[C@@H](O)[C@@H]3N=C(N)N)O[C@@H](C)[C@]2(O)C=O)O[C@@H](CO)[C@H](O)[C@H]1O` (stereo partly specified), for which the fold change worked out at 1.17.

Consider `COc1cc(NS(=O)(=O)c2ccc(N)cc2)nc(OC)n1`, for which the fold change came to 0.93.

As to `CN(Cc1cnc2nc(N)nc(N)c2n1)c1ccc(C(=O)N[C@@H](CCC(=O)O)C(=O)O)cc1`, the fold change was determined as 0.91.

For the molecule `CC(C)(C)NCC(O)c1cc(O)cc(O)c1` (stereo unspecified), the fold change is 0.99.

Consider `N[C@@H]1[C@@H](O)[C@H](O)[C@@H](CO)O[C@H]1O`, for which the fold change stood at 1.15.

Regarding `CC(C)COCC(CN(Cc1ccccc1)c1ccccc1)N1CCCC1` (stereo unspecified), the fold change was 0.78.

With `CC(Cc1ccc(O)c(O)c1)(NN)C(=O)O` (stereo unspecified), the fold change came to 1.02.

With `O=C1c2cccc(O)c2C(=O)c2c(O)cccc21`, the fold change was 0.86.

For `Nc1ccc(S(=O)(=O)Nc2cnc3ccccc3n2)cc1`, the fold change was determined as 1.17.
